Compounds with a hit are over-represented: about 1.3% of the library has one in this group of screens.
TCR activator: Activators of T cell receptors: qHTS campaign; Potency, µM (highest dose often 9.22 µM), inactives show top-dose activation of IL-2 secretion, actives largely listed as activators; primary human leukocytes, anti-CD3, IL-2 HTRF, 48 h; 330,000 tested, under 10 active; further: % of control where 0% means no effect
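Activity was scored as IL-2 release from primary human leukocytes given only a TCR signal (a-CD3 beads) plus compound for 48 hr. Detection used a two-antibody HTRF format read at 665nm.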
p53 reactivator: qHTS assay for re-activators of p53 using a Luc reporter. Potency, µM (doses to about 92.2 µM), inactives show at the highest dose activity change, positive = activation, usual class: activators. hit rate 0.063% among 320,000. H1299 p53-A138V BP100-luciferase reporter, luminescence, 24 h; further: potency means the concentration at half of the fitted maximal effect; % of control where 0% means no effect; nearly all actives have a fitted effect of over 45% in size
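H1299 (p53-null), stable ts p53-A138V + BP100-Luc; 1000 cells/well, Opti-MEM/10% FBS; cpd 4 pt, 1:5; 24 h, 37 deg C, 5% CO2; detection reagent 10 min RT; luminescence.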
BRCA1 expr up: qHTS Assay to Identify Small Molecule Activators of BRCA1 Expression; MCF7-BRCA1-FFLuc reporter, luminescence, 48 h; response scale: scaled: vehicle 0%, 10 µM genistein 100%; Potency, µM (titrated, usually from 46.1 µM), for the others: top-dose activation, usual class: activators; hit rate 1.1% among 380,000; AID 624202, 2012; further: potency means the concentration at half of the fitted maximal effect; nearly all actives have a fitted effect of over 80% in size
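Compounds are tested at multiple concentrations on MCF7 BRCA1-luciferase reporter cells seeded at 2000 per well; after 48 h, a single luminescence end-point is taken and curves fitted to the normalized data.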
Mito fusion yeast: qHTS Assay for Small Molecule Inhibitors of Mitochondrial Division or Activators of Mitochondrial Fusion; S. cerevisiae fusion-defective mutant growth rescue, CellTiterGlo 48 h; Potency, µM (highest dose often 46.1 µM), without a hit: at the top dose growth rescue (activation), most hits filed as activators; hit rate 0.23% among 320,000; AID 485298, 2010; further: potency means the concentration at half of the fitted maximal effect; % of control where 0% means no effect; nearly all actives have a fitted effect of over 45% in size
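S. cerevisiae fusion-defective temperature-sensitive mutants (e.g. fzo1-1, mgm1-5) grown 48 h at 37C in YPEG (ethanol/glycerol non-fermentable) medium with 23 nl compound per well; growth rescue read as CellTiterGlo luminescence.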
IL2 activator: qHTS of IL-2 Activators. IL-2 activation reporter assay, cell-based qHTS; stimulated with anti-CD3/CD4/CD28 beads; in transgenic mouse T cells. activation, % (series mostly up to about 46 µM). hit rate 0.065% among 360,000; in the data active means activation above about 50%; inconclusive means mostly about 30% to 49%; further: 0% is about no effect
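Readout is EGFP and DsRed signal by fluorescent plate cytometry after 18 h at 37 degrees C. Transgenic mouse T cells (750/well) received compound for 60 min before bead stimulation (anti-CD3, anti-CD4, anti-CD28); memory T cells served as non-tolerant control.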
The depositor's hits bear a star; ? = inconclusive; . = no result shown; [ ] = another dose, or the depositor's remark. Unless noted, the call rests on the fitted dose curve; in most records, active means well fitted curve in the direction sought with a large enough effect; inconclusive means small, poorly fitted or top-dose-only effect, or another doubt; inactive means no such curve, though single readings can be large; an effect the other way counts as inactive or inconclusive.

SMILES	TCR activator	p53 reactivator	BRCA1 expr up	Mito fusion yeast	IL2 activator
C#CCSc1nnc(-c2ccc(O)cc2)o1	11%	27%	?	1%	1
COc1ccc(C2CC(=O)Nc3c2c(=O)n(C)c2nc4ccccc4n32)cc1 (stereo not given)	.	.	-13%	.	.
Oc1ccc(-c2csc(Nc3ncccn3)n2)c(O)c1	11%	0%	4.5µM*	3%	0
CC(=O)c1c(C)[nH]c2ccc(OCC(O)CNCCc3ccccc3)cc12 (stereo not given)	.	.	9%	.	.
CC1=CC2=NC(=O)/C(=C\c3cccn3CCOc3cc(C)cc(C)c3)C(=N)N2O1	2%[46.1 µM]	2%	-15%	20µM*	0
C/C(=C\C(=O)Nc1nccs1)c1ccccc1	.	.	8.9µM*	-7%	0
O=c1cc(-c2ccc(O)cc2)oc2ccc(O)cc12	5%	?	2.8µM*	-2%	-1
COc1ccc(/C=N/Nc2ccc([N+](=O)[O-])cc2)cc1O	2%	?	8.9µM*	-36%	0
Cc1ccccc1Oc1ccc(Oc2ccccc2C)nn1	.	21%	7.1µM*	6%	-1
CCn1nccc1C(=O)Nc1cc(Cl)ccc1Cl	-4%	-15%	8%	3%	0
Nc1c(C(=O)Nc2nccs2)sc2nc(-c3cccs3)cc(C(F)(F)F)c12	-3%	5%	-49%	1%	104*
N#Cc1nc(-c2ccc(OCc3ccccc3Cl)cc2)oc1N1CCC(C(N)=O)CC1	.	.	7%	.	.
Cc1ccc(C(=O)Cn2nnc3ccccc32)cc1	-6%	22%	4.5µM*	-1%	0
O=C(O)c1cccc([N+](=O)[O-])c1C(=O)Nc1nc2ccccc2s1	2%	?	0%	-4%	2
COCc1nnc(NC(=O)c2cc3ccccc3o2)s1	-3%	25%	6.3µM*	19%	-2
CN(C)c1ccc(-c2nc3cnccn3c2Nc2ccc3c(c2)OCCO3)cc1	-2%	6%	44%	0%	0
COc1ccc(Cl)cc1NC(=O)Cc1ccc(NC(=O)N2CCCCc3ccccc32)cc1	.	.	0%	.	.
COc1ccc(-c2c(C)nn3c(N4CCN(c5ccccc5)CC4)cc(C)nc23)cc1OC	.	.	-4%	.	.
CCCN1CNc2c(c(=O)[nH]c(=S)n2CCC(C)C)C1	.	.	18%	.	.
Cc1ccc(CNC(=O)NC2CCCCC2)cc1	2%	?	10µM*	0%	1
COC(=O)c1ccc(OCC(O)Cn2nnc3ccccc32)cc1 (stereo not given)	-21%	18%	11µM*	0%	0
CC(C)NS(=O)(=O)c1ccc2[nH]c3nc(SCC(=O)Nc4ccc(F)c(F)c4)nnc3c2c1	.	.	0%	.	.
COc1ccc(/C=C/C(=O)Nc2cccc(S(=O)(=O)NC3=NCCCCC3)c2)cc1	8%	4%	7.9µM*	-8%	0
O=C(Nc1ccc(F)cc1)c1cccnc1NCCc1ccccc1	-8%[46.1 µM]	4%	-39%	18µM*	-5
O=S(=O)(c1cccc(F)c1)N1CCN(c2nc(-c3cccs3)nc3ccccc23)CC1	.	.	10%	.	.
SMILES	TCR activator	p53 reactivator	BRCA1 expr up	Mito fusion yeast	IL2 activator
Cc1cc(/C=C2\NC(=S)N(C)C2=O)ccc1N1CCCC1	-3%	10%	5µM*	-7%	6
COc1ccc(N2CCN(S(=O)(=O)c3ccc(Br)s3)CC2)cc1	9%	1%	5%[1.84 µM]	4.5µM*	0
Cc1ccnc2ccc(F)cc12	.	.	109%	.	.
CCN(CC)c1ccc(/C=N/Nc2nc3ccccc3[nH]2)c(O)c1	-7%	18µM*	-63%	-2%	0
S=C(c1ccc(-c2ccc(Cl)cc2Cl)o1)N1CCCCC1	-2%	?	7.9µM*	8%	-1
O=C(CCc1ccccc1)Nc1cccc([N+](=O)[O-])c1	.	9%	-8%	-4%	0
O=C(c1nc2ccccc2[nH]1)c1ccccc1[N+](=O)[O-]	-1%	?	11µM*	-2%	0
O=[N+]([O-])c1nc2ccccc2[nH]1	-4%	.	29%	.	0
O=c1c2c3c(sc2nc2n1CCCCC2)CCCC3	0%	?	4.5µM*	11%	-1
O=C(COc1ccccc1C(=O)Nc1ccccc1)Nc1cccc(Cl)c1	.	.	-39%	.	.
CCCN1CNc2c(c(=O)[nH]c(=S)n2CCc2ccc(Cl)cc2)C1	.	.	0%	.	.
CCOC(=O)c1c(C)c(C(=O)NCCc2ccccc2)c(C)n1C	-2%	19%	10µM*	2%	0
Cn1c2ccccc2c2ncn(CCCN3CCOCC3)c(=O)c21	3%	7%	0%	-5%	-3
CCOc1ccccc1N(CC)C(=O)c1cc2c(=O)[nH]c3ccc(C)cc3c2s1	.	.	2%	.	.
CN(C)c1ccc(C=Nc2ccc(/C=C3\C=Cc4ccccc43)cc2)cc1	.	.	6%	.	.
CCOC(=O)c1c(-c2ccccc2)csc1N1C(=O)Nc2ccccc2N1O	-3%	-1%	-4%	7%	0
COC(=O)c1c(SC)nc2ccccc2c1OCc1ccccc1C	.	.	0%	.	.
O=C(Nc1ccc2c(c1)ncn2C1CCCCC1)c1ccco1	16%	?	13µM*	-2%	-1
COc1ccc(NC(=S)NC(=O)c2ccc(Br)o2)cc1	-6%	29%	6.3µM*	-8%	0
CCOC(=O)c1cccc(N/C=C/C(=O)c2ccc(OC)c(OC)c2)c1	-7%	16%	87%	-2%	-2
COc1cc(/C=C(\C#N)c2nc3ccccc3c(=O)[nH]2)cc(OC)c1OC	.	.	0%	.	.
COc1ccc(N/C=C\C(=O)c2ccc3c(c2)OCO3)cc1	-3%	?	0%	2%	-2
CCN(CC)CCCNc1ccc2ncn3c4ccc(O)cc4c(=O)c1c23	1%	.	-79%	.	124*
C/C(=C\C(=O)c1ccccc1)Nc1ccc2c(c1)OCO2	5%[46.1 µM]	?	7.9µM*	1%	0
CCN(CC)c1nc(C#N)nc(N2CCOCC2)n1	.	.	-52%	.	.
CCOc1ccc(C(=O)Nc2cccc(C)n2)cc1	2%	3%	?	-3%	-1
C(/C=C/c1ccco1)=N/N1CCN(c2ccccc2)CC1	-1%	?	10µM*	-2%	-2
O=C(CSc1ccccc1)N1CCc2ccccc21	4%	?	?	8%	0
NC(=O)c1ccsc1NC(=O)c1ccc(S(=O)(=O)N2CCCC2)cc1	-3%	17%	13µM*	3%	0
Cc1ccc2c(c1)-c1nc(-c3ccc4c(c3)NC(=O)CO4)cc(-c3ccc(F)cc3)c1CO2	.	.	-1%	.	.

High-throughput results as filed in PubChem BioAssay.
